Results reported in PubChem BioAssay (NCATS).
Where “and” joins values, the source holds several entries; their conditions need not be identical. Equal values may be shown once. Records with an inconclusive call do not appear. Calls of active or inactive are those of the source. Unless noted, calls follow the shape of the dose curve; as a rule, active = well fitted curve in the direction sought with a large enough effect; inconclusive = small, poorly fitted or top-dose-only effect, or another doubt; inactive = no such curve, though single readings can be large; an effect the other way counts as inactive or inconclusive.

Experiments:
UISO = assay: qHTS assay to identify novel small-molecules to repurpose for Merkel cell carcinoma treatment (AID 1296009); settings: MCC and control cell lines, CellTiter-Glo viability, 72 h; series mostly up to 46 µM; also: nearly all actives have a fitted effect of over 60% in size; also: potency is read from the fitted curve at half-maximal effect
How it was run: (§1)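 After compound transfer in DMSO, plates were kept 72 hr at 37 degree celsius. Luminescent ATP signal from CellTiter-Glo served as viability measure, normalized against DMSO and no-cell controls.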

WaGa = assay: as above; settings: MCC and control cell lines, CellTiter-Glo viability, 72 h; series mostly up to 46 µM
How it was run: as §1

C33A = assay: Primary qHTS to identify gynecologic anti-cancer compounds using libraries of approved drugs and bioactive compounds (AID 1345084); settings: Gynecologic cancer cell panel viability, ATPlite luminescence, 48 h; series mostly up to 57.5 µM; also: nearly all actives have a fitted effect of over 55% in size; also: potency is read from the fitted curve at half-maximal effect
How it was run: (§2)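 Cells, 1,000 per well, were allowed to settle for 16 h at 37 C before compound addition. Five concentrations were tested for 48 h, and viability was read by ATPlite luminescence after 15 min at room temperature.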

CASKI = assay: as above; settings: Gynecologic cancer cell panel viability, ATPlite luminescence, 48 h; series mostly up to 57.5 µM
How it was run: as §2

Es-2 = assay: as above; settings: Gynecologic cancer cell panel viability, ATPlite luminescence, 48 h; series mostly up to 57.5 µM
How it was run: as §2

HeLa = assay: as above; settings: Gynecologic cancer cell panel viability, ATPlite luminescence, 48 h; series mostly up to 57.5 µM
How it was run: as §2

Hek293T = assay: as above; settings: Gynecologic cancer cell panel viability, ATPlite luminescence, 48 h, control line for the selectivity index; series mostly up to 57.5 µM
How it was run: as §2

JEG-3 = assay: as above; settings: Gynecologic cancer cell panel viability, ATPlite luminescence, 48 h; series mostly up to 57.5 µM
How it was run: as §2

PA-1 = assay: as above; settings: Gynecologic cancer cell panel viability, ATPlite luminescence, 48 h; series mostly up to 57.5 µM
How it was run: as §2

SKOV3 = assay: as above; settings: Gynecologic cancer cell panel viability, ATPlite luminescence, 48 h; series mostly up to 57.5 µM
How it was run: as §2

Tov-21-G = assay: as above; settings: Gynecologic cancer cell panel viability, ATPlite luminescence, 48 h; series mostly up to 57.5 µM
How it was run: as §2

Tov112D = assay: as above; settings: Gynecologic cancer cell panel viability, ATPlite luminescence, 48 h; series mostly up to 57.5 µM
How it was run: as §2

OV90 = assay: as above; settings: Gynecologic cancer cell panel viability, ATPlite luminescence, 48 h; series mostly up to 57.5 µM
How it was run: as §2

[1] = Drug repurposing screens with cells derived from glioblastoma tumor samples (AID 1345199); settings: GBM patient neurospheres viability, ATP luminescence, 48 h; also: nearly all actives have a fitted effect of over 40% in size; also: potency is read from the fitted curve at half-maximal effect; as to activity, negative = cell killing: % is scaled to controls: 0 for no effect and ±100 for the full control effect
How it was run: (§3)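 Four patient lines of CD133+ GBM neurospheres were screened at several concentrations; hits were retested in those lines plus three slower-growing GBM lines, using 48-hour treatment and ATP-based viability.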

astro = assay: as above; settings: viability, ATP luminescence, 48 h; series mostly up to 45.9 µM
How it was run: as §3

[2] = molecular target: Nuclear receptor subfamily 1 group I member 2 (Rattus norvegicus) (UniProt Q9R1A7); assay: qHTS assay for small molecule activators of the rat pregnane X receptor (rPXR) signaling pathway (AID 651751; call rule not given here; also: 0% is about no effect); settings: rPXR reporter cells, luciferase (One-Glo), 24 h
Chain of Nuclear receptor subfamily 1 group I member 2 (Rattus norvegicus) (Q9R1A7 whole entry, looked up): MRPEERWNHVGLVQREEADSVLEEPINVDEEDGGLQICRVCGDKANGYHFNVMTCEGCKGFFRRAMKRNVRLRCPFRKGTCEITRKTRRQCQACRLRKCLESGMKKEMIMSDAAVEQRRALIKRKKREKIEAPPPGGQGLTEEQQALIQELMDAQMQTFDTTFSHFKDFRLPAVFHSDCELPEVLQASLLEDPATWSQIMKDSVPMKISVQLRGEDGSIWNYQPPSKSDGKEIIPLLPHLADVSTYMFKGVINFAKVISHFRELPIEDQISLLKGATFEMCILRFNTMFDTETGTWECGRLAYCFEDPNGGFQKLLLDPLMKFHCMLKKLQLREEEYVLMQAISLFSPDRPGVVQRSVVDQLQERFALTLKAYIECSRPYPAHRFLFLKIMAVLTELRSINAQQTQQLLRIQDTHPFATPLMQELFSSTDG

[3] = qHTS assay for small molecule activators of the human pregnane X receptor (PXR) signaling pathway (AID 720659; call rule not given here; also: 0% is about no effect)
CAOV3 = assay: Primary qHTS to identify gynecologic anti-cancer compounds using libraries of approved drugs and bioactive compounds (AID 1345084); settings: Gynecologic cancer cell panel viability, ATPlite luminescence, 48 h; series mostly up to 57.5 µM; also: nearly all actives have a fitted effect of over 55% in size; also: potency is read from the fitted curve at half-maximal effect
How it was run: as §2

[4] = at 45.9 µM (top of the series), tumour line B
[5] = at 45.9 µM (top of the series), tumour line D
[6] = at 46.1 µM (top of the series), tumour line C

C/C(=N\O)[C@@H](C)NCC(C)(C)CN[C@H](C)/C(C)=N/O
inactive: Potency (UISO) | Potency (WaGa) | Potency (C33A) | Potency (CASKI) | Potency (Es-2) | Potency (HeLa) | Potency (Hek293T) | Potency (JEG-3) | Potency (PA-1) | Potency (SKOV3) | Potency (Tov-21-G) | Potency (Tov112D)

Cc1ncc(CO)c(CO)c1O
inactive: Potency (UISO) | Potency (WaGa) | Potency (C33A) | Potency (CASKI) | Potency (Es-2) | Potency (HeLa) | Potency (Hek293T) | Potency (JEG-3) | Potency (OV90) | Potency (PA-1) | Potency (SKOV3) | Potency (Tov-21-G) | Potency (Tov112D) | activity, negative = cell killing [1, 4] 0.285% | activity, negative = cell killing [1, 5] -6.71% | activity, negative = cell killing [1, 6] 3.74% | Potency (astro) | max response [2] -2.11% | outcome [3]

CCCCOCCOC(=O)c1cccnc1
inactive: Potency (UISO) | Potency (WaGa) | Potency (C33A) | Potency (CASKI) | Potency (Es-2) | Potency (HeLa) | Potency (Hek293T) | Potency (JEG-3) | Potency (OV90) | Potency (PA-1) | Potency (SKOV3) | Potency (Tov-21-G) | Potency (Tov112D)

CN1Cc2cc(C(=O)N3CCC(C4CCNCC4)CC3)ccc2N[C@@H](CC(=O)O)C1=O
inactive: Potency (UISO) | Potency (WaGa) | Potency (C33A) | Potency (CASKI) | Potency (Es-2) | Potency (HeLa) | Potency (Hek293T) | Potency (JEG-3) | Potency (OV90) | Potency (PA-1) | Potency (SKOV3) | Potency (Tov-21-G) | Potency (Tov112D)

CC(CC1c2ccccc2CCc2ccccc21)CN(C)C (centres undefined)
inactive: Potency (UISO) | Potency (WaGa) | Potency (C33A) | Potency (CASKI) | Potency (Es-2) | Potency (HeLa) | Potency (JEG-3) | Potency (PA-1) | Potency (Tov-21-G) | Potency (Tov112D)
active: Potency (OV90) 17.8 µM

CC(=O)Nc1c(I)c(NC(C)=O)c(I)c(C(=O)O)c1I
inactive: Potency (UISO) | Potency (WaGa) | Potency (C33A) | Potency (CASKI) | Potency (Es-2) | Potency (HeLa) | Potency (Hek293T) | Potency (JEG-3) | Potency (OV90) | Potency (PA-1) | Potency (SKOV3) | Potency (Tov-21-G) | Potency (Tov112D) | activity, negative = cell killing [1, 4] -4.92% | activity, negative = cell killing [1, 5] -9.58% | activity, negative = cell killing ([1]; at 46 µM (top of the series), tumour line A) -18.7% | activity, negative = cell killing [1, 6] -9.62% | Potency (astro)

CN=C(N)NC(=O)Nc1c(C)cccc1C
active: Potency ([1]; tumour line A) 17.8 µM
inactive: Potency (UISO) | Potency (WaGa) | Potency (C33A) | Potency (CASKI) | Potency (Es-2) | Potency (HeLa) | Potency (Hek293T) | Potency (JEG-3) | Potency (OV90) | Potency (PA-1) | Potency (SKOV3) | Potency (Tov-21-G) | Potency (Tov112D) | activity, negative = cell killing [1, 4] -6.83% | activity, negative = cell killing [1, 5] -0.753% | activity, negative = cell killing [1, 6] 0.539% | Potency (astro)

C[N+](C)(CCOc1ccccc1)Cc1cccs1
inactive: Potency (UISO) | Potency (C33A) | Potency (CASKI) | Potency (Es-2) | Potency (HeLa) | Potency (Hek293T) | Potency (JEG-3) | Potency (OV90) | Potency (PA-1) | Potency (SKOV3) | Potency (Tov-21-G) | Potency (Tov112D) | activity, negative = cell killing [1, 4] -1.12% | activity, negative = cell killing [1, 5] -8.83% | activity, negative = cell killing [1, 6] -14.1% | Potency (astro)

Oc1cccc2[nH]ccc12
active: Potency (UISO) 26.6 µM
inactive: Potency (C33A) | Potency (CAOV3) | Potency (CASKI) | Potency (Es-2) | Potency (HeLa) | Potency (Hek293T) | Potency (JEG-3) | Potency (OV90) | Potency (PA-1) | Potency (SKOV3) | Potency (Tov-21-G) | Potency (Tov112D)

Cc1c(C)c2c(c(C)c1OC(=O)CCC(=O)OCCO)CC[C@@](C)(CCC[C@H](C)CCC[C@H](C)CCCC(C)C)O2
inactive: Potency (UISO) | Potency (WaGa)
active: Potency (astro) 12.6 µM

CCCCCCCCCCCCCC[N+](C)(C)C
active: Potency (UISO) 2.37 µM | Potency (WaGa) 1.33 µM | Potency (CASKI) 3.16 µM | Potency (Es-2) 14.1 µM | Potency (PA-1) 11.2 µM | Potency (Tov-21-G) 5.62 µM | Potency (Tov112D) 14.1 µM | Potency (astro) 10 µM

O=C(Nc1ccc(Cl)cc1)Nc1ccc(Cl)c(Cl)c1
inactive: Potency (CASKI) | Potency (Tov-21-G) | max response [2] -12.4% | outcome [3]
active: Potency (UISO) 10.6 µM | Potency (WaGa) 21.1 µM

CC(C)(C)c1ccc(O)c(O)c1
inactive: Potency (astro) | max response [2] -0.177% and 2.15%
active: Potency (UISO) 15.4 µM | Potency (WaGa) 10.9 µM | Potency (OV90) 35.5 µM | Potency (SKOV3) 31.6 µM

CCCN(CCC)C(=O)C(CCC(=O)OCCCN1CCN(CCOC(=O)Cc2c(C)n(C(=O)c3ccc(Cl)cc3)c3ccc(OC)cc23)CC1)NC(=O)c1ccccc1 (centres undefined)
inactive: Potency (UISO) | Potency (C33A) | Potency (CAOV3) | Potency (CASKI) | Potency (Es-2) | Potency (HeLa) | Potency (Hek293T) | Potency (JEG-3) | Potency (OV90) | Potency (PA-1) | Potency (Tov-21-G) | Potency (Tov112D)

CO[C@@H]1[C@@H](O[C@@H]2O[C@H](C)[C@@H](O[C@H]3C[C@@](C)(O)[C@@H](O)[C@H](C)O3)[C@H](N(C)C)[C@H]2O)[C@@H](CC=O)C[C@@H](C)[C@@H](O[C@@H]2CC[C@H](N(C)C)[C@@H](C)O2)/C=C/C=C/C[C@@H](C)OC(=O)C[C@H]1OC(C)=O
active: Potency ([1]; tumour line A) 15.8 µM
inactive: Potency (UISO) | Potency (C33A) | Potency (CAOV3) | Potency (CASKI) | Potency (Es-2) | Potency (HeLa) | Potency (Hek293T) | Potency (JEG-3) | Potency (OV90) | Potency (PA-1) | Potency (SKOV3) | Potency (Tov-21-G) | Potency (Tov112D) | activity, negative = cell killing [1, 4] -18.6% | Potency (astro)

CCCCCCOC(=O)NC(=N)c1ccc(NCc2nc3cc(C(=O)N(CCC(=O)OCC)c4ccccn4)ccc3n2C)cc1
inactive: Potency (UISO) | Potency (C33A) | Potency (CAOV3) | Potency (CASKI) | Potency (HeLa) | Potency (JEG-3) | Potency (PA-1) | Potency (SKOV3) | Potency (Tov-21-G) | Potency (Tov112D)

CCCCCCCCCCCCCCCC[N+](C)(C)Cc1ccccc1
active: Potency (UISO) 4.22 µM | Potency (C33A) 28.2 µM | Potency (CAOV3) 20 µM | Potency (HeLa) 25.1 µM | Potency (OV90) 25.1 µM | Potency (PA-1) 15.8 µM | Potency (astro) 12.6 µM
inactive: Potency (JEG-3)

CCCC(=O)O[C@]1(C(=O)CC)CC[C@H]2[C@@H]3CCC4=CC(=O)CC[C@]4(C)[C@H]3[C@@H](O)C[C@@]21C
inactive: Potency (UISO) | Potency (C33A) | Potency (CASKI) | Potency (Es-2) | Potency (HeLa) | Potency (Hek293T) | Potency (JEG-3) | Potency (OV90) | Potency (PA-1) | Potency (SKOV3) | Potency (Tov-21-G) | Potency (Tov112D)
